Source: PubChem BioAssay
Activity calls are given as the source filed them. Unless noted, how the calls were made is not given here.

Legend:
[1] = system: Wnt5a (protein binding on small-molecule microarray); assay: Wnt5a binders on small-molecule microarray, primary screen, biophysical, 635/667 nm fluorescence (AID 1142); conditions: 635 nm fluorescence, higher = more signal;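 further: fluorescence read at 667 nm with signal to noise per printed feature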
[2] = cell viability in Huh7 cells, primary screen, cytotoxicity control for HCV replication inhibitor project, CellTiter-Glo luminescence, basal, 48 h (AID 1143); conditions: Huh7 HCV replicon, higher = more signal, called active from +8 up or from −8 down;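 further: Huh7 hepatoma cells carrying a hepatitis C replication reporter with no stimulus; test concentration not given here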
[3] = P. aeruginosa biofilm formation inhibitors, primary screen, PAO1 strain, BacTiter-Glo luminescence, LB-PBS (AID 1144); conditions: 12 h, higher = more signal
[4] = CREB reporter modulators without forskolin, primary screen, cell-based, PC12, CRE-LacZ reporter, unstimulated (AID 1145); conditions: no forskolin, luminescence, 4.5 h, higher = more signal, called active from +8 up or from −8 down
[5] = CREB reporter modulators under forskolin, primary screen, cell-based, PC12, CRE-LacZ reporter, forskolin-stimulated (AID 1146); conditions: luminescence, 4.5 h, higher = more signal, called active from +8 up or from −8 down;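 further: PC12 cells with 6xCRE LacZ reporter stimulated by forskolin 10 µM; beta-galactosidase reporter signal reflecting CREB driven transcription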
[6] = molecular target: Streptavidin (Streptomyces avidinii) (UniProt P22629); assay: streptavidin binders on small-molecule microarray, primary screen, artefact control for SMM compound annotation, biophysical, 635/667 nm fluorescence (AID 1147); conditions: streptavidin binding, higher = more signal;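 further: signal reflects streptavidin binding to arrayed compounds as a control protein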
[7] = small-molecule binders of probe aInhba, primary screen, biochemical, small-molecule microarray, 635/667 nm fluorescence (AID 1148); conditions: higher = more signal;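 further: score merges 667nm spot fluorescence with signal-to-noise for antibody binding to printed compounds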
Torsin-1A (Homo sapiens) [8] = molecular target: Torsin-1A (Homo sapiens) (UniProt O14656); assay: torsin A binders from cell lysate, primary screen, small-molecule microarray, wild-type, 635/667 nm (AID 1149); conditions: COS7 hTOR1A-WT lysate, 635 nm fluorescence, higher = more signal
Torsin-1A (Homo sapiens) [9] = molecular target: Torsin-1A (Homo sapiens) (UniProt O14656); assay: small-molecule binders of mutant TOR1A in lysate, primary screen, cell lysate, small-molecule microarray, COS7 lysate, 635/667 nm fluorescence (AID 1150); conditions: COS7 hTOR1A mutant lysate, 635 nm fluorescence, higher = more signal;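 further: score pools 667 nm emission and signal to noise measuring lysate protein binding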
[10] = system: Sonic hedgehog protein (Shh); assay: small-molecule binders of Shh protein, primary screen, biochemical, small-molecule microarray, 635/667 nm fluorescence (AID 1151); conditions: small-molecule microarray binding, 635 nm fluorescence; higher = more signal;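 further: Shh protein binding to compounds spotted on small-molecule microarray slides; score combines spot fluorescence intensity with signal-to-noise across triplicate slides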
[11] = E. coli DRC41 culture turbidity changes, primary screen, E. coli filamentation inducer project, strain DRC41, OD650, 48 h (AID 1152);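 further: E. coli MC1000 strain DRC41 lacking acrAB efflux pump and sulA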; conditions: E. coli DRC41 (acrAB sulA), higher = more signal, called active from +8 up or from −8 down
[12] = small-molecule binders of probe aLefty1, primary screen, biochemical, small-molecule microarray, 635/667 nm fluorescence (AID 1153); conditions: higher = more signal;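 further: score merges spot fluorescence with signal-to-noise ratio from the scanned slide images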
[13] = PSAC antagonists in infected red cells, primary screen, cell-based, P. falciparum Indochina, OD700, 1 h (AID 1154); conditions: P. falciparum Indochina infected RBC osmotic lysis, higher = more signal, called active from +8 up or from −8 down
[14] = PSAC antagonists in infected red cells, primary screen, cell-based, P. falciparum Indochina, OD700, 2 h (AID 1155);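 further: lysis reports solute entry through the parasite surface anion channel PSAC; channel blockers reduce lysis of infected cells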; conditions: P. falciparum Indochina infected erythrocytes, osmotic lysis OD700; higher = more signal, called active from +8 up or from −8 down
[15] = osmotic lysis modulators in infected erythrocytes, primary screen, PSAC antagonist project, cell-based, P. falciparum Indochina, OD700, 3 h (AID 1156); conditions: higher = more signal, called active from +8 up or from −8 down
[16] = PSAC antagonists in infected red cells, primary screen, cell-based, P. falciparum Indochina, OD700, 18 h (AID 1157); conditions: P. falciparum Indochina infected erythrocytes, osmotic lysis OD700, 18 h; higher = more signal, called active from +8 up or from −8 down
[17] = modulators of S6 phosphorylation in cells, primary screen, cell-based, A549, cytoblot, luminescence, serum-stimulated (AID 1158); conditions: A549 phospho-S6 cytoblot, 5 h, higher = more signal;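 further: serum-stimulated A549 lung adenocarcinoma cells; signal is phosphorylated S6 detected by cytoblot immunostaining with HRP secondary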
[18] = molecular target: NADPH oxidase 2 (Homo sapiens) (UniProt P04839); assay: NOX2-dependent H2O2 signal modulators, primary screen, NOX inhibitor project, cell-based, HEK293-NOX2, PMA-stimulated, Amplex Red fluorescence (AID 1159); conditions: 45 min, higher = more signal, called active from +8 up or from −8 down; further: test concentration not given here
[19] = molecular target: NADPH oxidase 4 (Homo sapiens) (UniProt Q9NPH5); assay: NOX4-dependent H2O2 signal modulators, primary screen, NOX inhibitor project, cell-based, HEK293-NOX4, tetracycline-induced, Amplex Red fluorescence (AID 1160); conditions: 45 min, higher = more signal, called active from +8 up or from −8 down
[20] = molecular target: NADPH oxidase 5 (Homo sapiens) (UniProt Q96PH1); assay: NOX5-dependent H2O2 signal modulators, primary screen, NOX inhibitor project, cell-based, HEK293-NOX5, Amplex Red fluorescence (AID 1161); conditions: HEK293-NOX5, ionomycin, 45 min, higher = more signal
Chain of NADPH oxidase 5 (Homo sapiens) (Q96PH1 whole entry, looked up): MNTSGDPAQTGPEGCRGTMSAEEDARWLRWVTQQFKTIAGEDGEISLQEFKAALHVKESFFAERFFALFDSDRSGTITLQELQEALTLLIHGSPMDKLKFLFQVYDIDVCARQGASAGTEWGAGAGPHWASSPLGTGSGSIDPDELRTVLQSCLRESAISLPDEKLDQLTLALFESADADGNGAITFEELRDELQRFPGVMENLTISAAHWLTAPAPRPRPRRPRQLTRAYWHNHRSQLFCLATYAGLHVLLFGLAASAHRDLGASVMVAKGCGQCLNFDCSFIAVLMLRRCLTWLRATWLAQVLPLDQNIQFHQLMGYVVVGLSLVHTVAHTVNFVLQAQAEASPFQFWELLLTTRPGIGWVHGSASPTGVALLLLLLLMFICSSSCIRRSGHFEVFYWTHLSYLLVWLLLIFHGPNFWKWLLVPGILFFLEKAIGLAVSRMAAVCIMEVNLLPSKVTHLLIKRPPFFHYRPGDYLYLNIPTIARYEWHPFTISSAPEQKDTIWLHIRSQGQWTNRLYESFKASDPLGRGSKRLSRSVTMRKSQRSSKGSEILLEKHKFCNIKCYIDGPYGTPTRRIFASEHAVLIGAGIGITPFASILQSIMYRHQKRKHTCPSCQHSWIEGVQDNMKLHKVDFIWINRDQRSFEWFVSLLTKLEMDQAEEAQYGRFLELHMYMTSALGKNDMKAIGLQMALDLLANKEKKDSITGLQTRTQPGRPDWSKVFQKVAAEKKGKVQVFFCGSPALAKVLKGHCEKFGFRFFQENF

Chain of Streptavidin (Streptomyces avidinii) (P22629 whole entry, looked up): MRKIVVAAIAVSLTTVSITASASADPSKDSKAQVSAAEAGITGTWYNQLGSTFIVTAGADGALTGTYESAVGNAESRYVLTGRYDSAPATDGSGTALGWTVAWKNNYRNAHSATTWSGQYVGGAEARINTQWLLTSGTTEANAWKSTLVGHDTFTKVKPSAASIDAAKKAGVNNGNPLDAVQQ
Chain of NADPH oxidase 2 (Homo sapiens) (P04839 whole entry, looked up): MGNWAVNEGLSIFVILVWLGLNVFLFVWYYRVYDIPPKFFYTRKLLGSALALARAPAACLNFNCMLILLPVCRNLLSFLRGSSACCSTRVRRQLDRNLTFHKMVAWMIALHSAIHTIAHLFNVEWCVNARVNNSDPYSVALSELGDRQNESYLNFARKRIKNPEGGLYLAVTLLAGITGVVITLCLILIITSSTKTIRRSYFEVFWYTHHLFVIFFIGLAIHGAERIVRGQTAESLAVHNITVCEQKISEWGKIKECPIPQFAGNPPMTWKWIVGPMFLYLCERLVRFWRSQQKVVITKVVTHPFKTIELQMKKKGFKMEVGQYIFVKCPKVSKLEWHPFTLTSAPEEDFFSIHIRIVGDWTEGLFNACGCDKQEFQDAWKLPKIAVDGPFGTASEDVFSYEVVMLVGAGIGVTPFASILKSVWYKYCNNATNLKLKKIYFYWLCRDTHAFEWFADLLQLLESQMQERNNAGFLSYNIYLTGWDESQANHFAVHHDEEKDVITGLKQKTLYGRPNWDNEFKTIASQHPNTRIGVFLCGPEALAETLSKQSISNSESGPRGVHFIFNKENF
Chain of Torsin-1A (Homo sapiens) (O14656 whole entry, looked up): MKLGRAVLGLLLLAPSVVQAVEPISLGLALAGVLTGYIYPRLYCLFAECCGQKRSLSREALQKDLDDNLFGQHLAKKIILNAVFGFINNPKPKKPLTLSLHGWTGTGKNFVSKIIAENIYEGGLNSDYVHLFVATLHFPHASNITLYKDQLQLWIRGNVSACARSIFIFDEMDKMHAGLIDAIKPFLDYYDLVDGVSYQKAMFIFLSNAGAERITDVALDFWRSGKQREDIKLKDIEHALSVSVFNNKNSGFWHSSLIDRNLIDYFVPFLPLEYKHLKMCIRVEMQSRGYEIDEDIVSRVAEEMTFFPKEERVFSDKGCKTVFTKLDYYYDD
Chain of NADPH oxidase 4 (Homo sapiens) (Q9NPH5 whole entry, looked up): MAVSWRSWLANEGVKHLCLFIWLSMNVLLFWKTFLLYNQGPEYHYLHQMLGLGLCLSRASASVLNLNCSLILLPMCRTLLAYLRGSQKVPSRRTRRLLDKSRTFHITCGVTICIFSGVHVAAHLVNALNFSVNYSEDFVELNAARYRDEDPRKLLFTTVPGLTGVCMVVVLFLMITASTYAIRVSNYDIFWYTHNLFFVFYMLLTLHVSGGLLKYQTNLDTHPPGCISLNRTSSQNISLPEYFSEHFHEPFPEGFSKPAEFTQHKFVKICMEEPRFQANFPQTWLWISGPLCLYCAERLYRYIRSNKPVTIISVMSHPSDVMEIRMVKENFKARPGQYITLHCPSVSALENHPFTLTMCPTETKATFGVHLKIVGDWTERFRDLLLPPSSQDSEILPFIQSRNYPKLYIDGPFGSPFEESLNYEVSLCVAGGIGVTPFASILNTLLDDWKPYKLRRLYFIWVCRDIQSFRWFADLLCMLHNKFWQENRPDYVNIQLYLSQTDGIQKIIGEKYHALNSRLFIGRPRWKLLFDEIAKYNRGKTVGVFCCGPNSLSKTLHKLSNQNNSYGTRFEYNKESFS

Compound: CC1(C)C2C=C(C(O)C3C=CC4C(=O)NC(=O)C4N3Nc3ccc(Cl)cc3Cl)C[C@@H]1C2 (stereo not given in full)
- composite z-score [1]: 0.696
- z-score [2]: -2.39 (inactive)
- z-score [3]: -0.418 (inactive)
- z-score [4]: 1.19 (inactive)
- z-score [5]: -0.0073 (inactive)
- composite z-score [6]: 0.961
- composite z-score [7]: 0.0236
- composite z-score (Torsin-1A (Homo sapiens) [8]): -0.0995
- composite z-score (Torsin-1A (Homo sapiens) [9]): 1.09
- composite z-score [10]: -0.193
- z-score [11]: -4.41 (inactive)
- composite z-score [12]: 0.265
- z-score [13]: 3.33 (inactive)
- z-score [14]: 0.916 (inactive)
- z-score [15]: -2.43 (inactive)
- z-score [16]: 1.19 (inactive)
- z-score [17]: -1.38
- z-score [18]: -0.197 (inactive)
- z-score [19]: -5.57 (inactive)
- z-score [20]: -3.46

Compound: CC(C)C[C@@H]1NC(=O)[C@@H]2C[C@H](C(=O)O)[C@H](c3cccc(OCCO)c3)N2C1=O
- composite z-score [1]: 0.64
- z-score [2]: -1.07 (inactive)
- z-score [3]: 0.133 (inactive)
- z-score [4]: 0.826 (inactive)
- z-score [5]: 1.41 (inactive)
- composite z-score [6]: -0.811
- composite z-score [7]: -0.209
- composite z-score (Torsin-1A (Homo sapiens) [8]): 0.198
- composite z-score (Torsin-1A (Homo sapiens) [9]): 1.09
- composite z-score [10]: 0.188
- z-score [11]: 0.649 (inactive)
- composite z-score [12]: -0.0966
- z-score [13]: 3.95 (inactive)
- z-score [14]: 0.373 (inactive)
- z-score [15]: -0.917 (inactive)
- z-score [16]: 0.0571 (inactive)
- z-score [17]: -0.129
- z-score [18]: 1.34 (inactive)
- z-score [19]: 0.663 (inactive)
- z-score [20]: 2.01

Compound: [N-]=[N+]=NCc1ccccc1C[C@]1(C(=O)N2CCCCC2)N=C(c2ccc(OCCCO)cc2)O[C@H]1c1ccccc1N=[N+]=[N-]
- composite z-score [1]: 0.0151
- z-score [2]: -5.01 (inactive)
- z-score [3]: -0.799 (inactive)
- z-score [4]: -0.333 (inactive)
- z-score [5]: -1.69 (inactive)
- composite z-score [6]: 1.46
- composite z-score [7]: 0.127
- composite z-score (Torsin-1A (Homo sapiens) [8]): 0.333
- composite z-score (Torsin-1A (Homo sapiens) [9]): 1.03
- composite z-score [10]: -0.27
- z-score [11]: -0.365 (inactive)
- composite z-score [12]: 0.286
- z-score [13]: 30.8 (active)
- z-score [14]: 26.5 (active)
- z-score [15]: 3.55 (inactive)
- z-score [16]: 6.26 (inactive)
- z-score [17]: 1.9
- z-score [18]: -2.45 (inactive)
- z-score [19]: 0.306 (inactive)
- z-score [20]: -2.97

Compound: C=CC[C@@]1(C(=O)NCCN2CCOCC2)N=C(c2ccc(OCCCO)cc2)O[C@@H]1c1ccccc1N=[N+]=[N-]
- composite z-score [1]: 0.298
- z-score [2]: -1.56 (inactive)
- z-score [3]: 0.45 (inactive)
- z-score [4]: 0.185 (inactive)
- z-score [5]: -0.461 (inactive)
- composite z-score [6]: 0.236
- composite z-score [7]: -0.0093
- composite z-score (Torsin-1A (Homo sapiens) [8]): -0.0075
- composite z-score (Torsin-1A (Homo sapiens) [9]): 0.416
- composite z-score [10]: -0.203
- z-score [11]: 0.301 (inactive)
- composite z-score [12]: 0.144
- z-score [13]: 31.2 (active)
- z-score [14]: 31.8 (active)
- z-score [15]: 2.48 (inactive)
- z-score [16]: 2.95 (inactive)
- z-score [17]: -0.291
- z-score [18]: -1.67 (inactive)
- z-score [19]: 0.0137 (inactive)
- z-score [20]: -1.73

Compound: C=CCN1C(=O)[C@@]2(Cc3ccccc31)N=C(c1ccc(OCCCO)cc1)O[C@H]2c1ccccc1
- composite z-score [1]: 0.344
- z-score [2]: -3.53 (inactive)
- z-score [3]: -0.144 (inactive)
- z-score [4]: 0.47 (inactive)
- z-score [5]: -1.81 (inactive)
- composite z-score [6]: 0.0866
- composite z-score [7]: 0.195
- composite z-score (Torsin-1A (Homo sapiens) [8]): 0.698
- composite z-score (Torsin-1A (Homo sapiens) [9]): 0.855
- composite z-score [10]: 1.14
- z-score [11]: 0.613 (inactive)
- composite z-score [12]: 0.481
- z-score [13]: 14.6 (active)
- z-score [14]: 3.47 (inactive)
- z-score [15]: 3.29 (inactive)
- z-score [16]: 1.35 (inactive)
- z-score [17]: 0.104
- z-score [18]: -2.01 (inactive)
- z-score [19]: -0.253 (inactive)
- z-score [20]: -2.65
